In the supplement of paper PMC11732987, “Enantioselective OTUD7B fragment discovery through chemoproteomics screening and high-throughput optimisation” (Communications Chemistry, 2025):

Experiments:
Experiment in all cases: log2 ratio of Biotin-Ahx-Ub-VS probe labelling (fragment/DMSO); higher = less target engagement (more negative = stronger competition), active = hit call of the paper (q ≤ 0.05, log2 ratio ≤ -1)
Conditions in all cases: compound concentration: 200 uM; treatment time: 3 h
USP34 = USP34 (UniProt Q70CQ2)
Sequence of USP34 (Q70CQ2 whole entry, the tested form may be a part): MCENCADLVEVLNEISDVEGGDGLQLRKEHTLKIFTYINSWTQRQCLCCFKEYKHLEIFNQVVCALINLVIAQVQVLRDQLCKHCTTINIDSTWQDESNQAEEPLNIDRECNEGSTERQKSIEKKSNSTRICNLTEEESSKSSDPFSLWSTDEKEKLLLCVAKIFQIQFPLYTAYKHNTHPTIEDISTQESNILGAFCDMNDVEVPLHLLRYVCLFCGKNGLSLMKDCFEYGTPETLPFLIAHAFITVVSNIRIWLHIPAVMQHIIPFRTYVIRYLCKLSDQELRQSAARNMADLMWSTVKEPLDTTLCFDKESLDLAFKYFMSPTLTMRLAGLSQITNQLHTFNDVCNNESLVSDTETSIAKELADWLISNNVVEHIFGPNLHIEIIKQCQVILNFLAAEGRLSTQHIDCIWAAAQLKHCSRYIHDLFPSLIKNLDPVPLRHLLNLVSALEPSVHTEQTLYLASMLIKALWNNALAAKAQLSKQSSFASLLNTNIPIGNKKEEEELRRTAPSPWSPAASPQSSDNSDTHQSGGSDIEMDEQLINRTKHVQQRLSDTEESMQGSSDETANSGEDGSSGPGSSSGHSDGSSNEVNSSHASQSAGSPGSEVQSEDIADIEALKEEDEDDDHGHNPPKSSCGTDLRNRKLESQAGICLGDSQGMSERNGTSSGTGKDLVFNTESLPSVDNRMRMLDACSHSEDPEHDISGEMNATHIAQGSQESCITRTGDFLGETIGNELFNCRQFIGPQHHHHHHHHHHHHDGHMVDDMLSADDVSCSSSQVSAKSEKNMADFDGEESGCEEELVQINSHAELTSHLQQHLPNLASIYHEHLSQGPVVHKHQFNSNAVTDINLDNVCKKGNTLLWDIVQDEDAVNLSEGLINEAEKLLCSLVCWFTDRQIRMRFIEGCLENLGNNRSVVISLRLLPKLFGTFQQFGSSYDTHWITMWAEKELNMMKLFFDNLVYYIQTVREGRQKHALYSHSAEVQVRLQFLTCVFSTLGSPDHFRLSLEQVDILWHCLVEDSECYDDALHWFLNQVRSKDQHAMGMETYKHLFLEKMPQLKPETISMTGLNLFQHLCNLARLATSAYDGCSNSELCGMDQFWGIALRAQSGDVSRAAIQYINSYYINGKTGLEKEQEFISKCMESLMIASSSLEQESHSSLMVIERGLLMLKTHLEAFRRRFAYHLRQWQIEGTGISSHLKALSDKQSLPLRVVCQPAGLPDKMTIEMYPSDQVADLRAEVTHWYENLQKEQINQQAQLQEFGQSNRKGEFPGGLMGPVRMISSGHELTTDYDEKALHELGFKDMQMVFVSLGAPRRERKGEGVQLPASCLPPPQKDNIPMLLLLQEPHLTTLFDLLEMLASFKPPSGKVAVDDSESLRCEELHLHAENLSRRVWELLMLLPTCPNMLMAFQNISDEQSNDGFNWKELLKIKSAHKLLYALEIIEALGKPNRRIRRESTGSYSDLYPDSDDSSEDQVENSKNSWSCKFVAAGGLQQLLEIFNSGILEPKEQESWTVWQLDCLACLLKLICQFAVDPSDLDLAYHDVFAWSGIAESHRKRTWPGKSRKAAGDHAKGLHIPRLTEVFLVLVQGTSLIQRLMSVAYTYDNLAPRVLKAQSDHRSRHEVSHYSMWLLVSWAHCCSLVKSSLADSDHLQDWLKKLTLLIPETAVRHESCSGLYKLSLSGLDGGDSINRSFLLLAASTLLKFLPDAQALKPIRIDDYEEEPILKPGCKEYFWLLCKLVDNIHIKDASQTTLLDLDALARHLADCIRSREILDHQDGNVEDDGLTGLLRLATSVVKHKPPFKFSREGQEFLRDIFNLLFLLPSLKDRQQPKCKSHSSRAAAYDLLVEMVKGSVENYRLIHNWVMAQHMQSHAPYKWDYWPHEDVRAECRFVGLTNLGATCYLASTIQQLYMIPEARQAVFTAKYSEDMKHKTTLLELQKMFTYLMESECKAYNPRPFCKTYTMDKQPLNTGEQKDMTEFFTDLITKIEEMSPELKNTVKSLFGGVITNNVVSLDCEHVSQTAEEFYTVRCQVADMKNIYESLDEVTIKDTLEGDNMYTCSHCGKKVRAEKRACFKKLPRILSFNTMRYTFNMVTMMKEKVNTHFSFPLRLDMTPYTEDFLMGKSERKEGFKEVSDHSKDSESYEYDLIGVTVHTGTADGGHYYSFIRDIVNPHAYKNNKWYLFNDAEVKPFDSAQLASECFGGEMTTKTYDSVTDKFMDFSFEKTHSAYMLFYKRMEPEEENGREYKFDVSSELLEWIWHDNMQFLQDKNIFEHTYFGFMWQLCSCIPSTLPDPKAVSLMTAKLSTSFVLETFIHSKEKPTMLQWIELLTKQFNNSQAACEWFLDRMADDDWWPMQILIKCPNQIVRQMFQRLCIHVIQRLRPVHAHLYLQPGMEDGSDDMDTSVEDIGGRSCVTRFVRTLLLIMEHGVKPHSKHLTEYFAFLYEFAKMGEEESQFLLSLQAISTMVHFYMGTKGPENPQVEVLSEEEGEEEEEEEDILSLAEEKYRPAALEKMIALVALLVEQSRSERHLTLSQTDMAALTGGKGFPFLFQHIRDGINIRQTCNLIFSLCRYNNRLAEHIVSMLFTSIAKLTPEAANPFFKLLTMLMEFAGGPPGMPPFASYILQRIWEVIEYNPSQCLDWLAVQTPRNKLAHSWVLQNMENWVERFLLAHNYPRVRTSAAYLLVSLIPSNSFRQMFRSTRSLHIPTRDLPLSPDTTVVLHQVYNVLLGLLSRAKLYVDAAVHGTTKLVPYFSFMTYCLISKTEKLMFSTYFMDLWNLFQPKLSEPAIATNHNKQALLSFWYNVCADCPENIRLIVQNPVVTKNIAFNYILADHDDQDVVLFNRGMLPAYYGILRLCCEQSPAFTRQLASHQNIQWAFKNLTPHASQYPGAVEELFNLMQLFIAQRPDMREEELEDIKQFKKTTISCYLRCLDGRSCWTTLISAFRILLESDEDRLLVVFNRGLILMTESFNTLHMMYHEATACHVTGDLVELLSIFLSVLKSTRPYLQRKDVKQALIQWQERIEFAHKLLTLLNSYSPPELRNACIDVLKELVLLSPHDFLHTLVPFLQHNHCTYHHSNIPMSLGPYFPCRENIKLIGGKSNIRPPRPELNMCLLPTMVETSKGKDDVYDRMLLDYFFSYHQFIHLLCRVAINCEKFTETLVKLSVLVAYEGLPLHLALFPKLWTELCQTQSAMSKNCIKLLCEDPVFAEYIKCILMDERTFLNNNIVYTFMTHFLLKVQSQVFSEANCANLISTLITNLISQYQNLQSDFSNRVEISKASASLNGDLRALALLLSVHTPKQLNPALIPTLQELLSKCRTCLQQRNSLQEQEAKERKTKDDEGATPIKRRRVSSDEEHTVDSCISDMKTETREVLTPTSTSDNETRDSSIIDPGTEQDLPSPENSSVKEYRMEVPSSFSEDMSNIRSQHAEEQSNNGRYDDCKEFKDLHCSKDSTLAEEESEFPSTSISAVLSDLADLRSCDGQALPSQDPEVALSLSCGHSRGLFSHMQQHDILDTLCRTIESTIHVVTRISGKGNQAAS
Method in brief: (§1)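 Values give the average log2 ratio of fragment to vehicle, assessed by unpaired t-test on global-median-normalised Spectronaut label-free quantities. Proteins needed ≥2 unique peptides. HEK293T lysate (495 µg per sample) was treated in triplicate with fragment at 200 µM or vehicle for 3 h and then with Biotin-Ahx-Ub-VS at 0.5 µM final for 1 h. Labelled DUBs were NeutrAvidin-enriched, digested and run by diaPASEF LC-MS/MS.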

USP36 = biological target: T1, USP36 (UniProt Q9P275)
T1 sequence (whole entry): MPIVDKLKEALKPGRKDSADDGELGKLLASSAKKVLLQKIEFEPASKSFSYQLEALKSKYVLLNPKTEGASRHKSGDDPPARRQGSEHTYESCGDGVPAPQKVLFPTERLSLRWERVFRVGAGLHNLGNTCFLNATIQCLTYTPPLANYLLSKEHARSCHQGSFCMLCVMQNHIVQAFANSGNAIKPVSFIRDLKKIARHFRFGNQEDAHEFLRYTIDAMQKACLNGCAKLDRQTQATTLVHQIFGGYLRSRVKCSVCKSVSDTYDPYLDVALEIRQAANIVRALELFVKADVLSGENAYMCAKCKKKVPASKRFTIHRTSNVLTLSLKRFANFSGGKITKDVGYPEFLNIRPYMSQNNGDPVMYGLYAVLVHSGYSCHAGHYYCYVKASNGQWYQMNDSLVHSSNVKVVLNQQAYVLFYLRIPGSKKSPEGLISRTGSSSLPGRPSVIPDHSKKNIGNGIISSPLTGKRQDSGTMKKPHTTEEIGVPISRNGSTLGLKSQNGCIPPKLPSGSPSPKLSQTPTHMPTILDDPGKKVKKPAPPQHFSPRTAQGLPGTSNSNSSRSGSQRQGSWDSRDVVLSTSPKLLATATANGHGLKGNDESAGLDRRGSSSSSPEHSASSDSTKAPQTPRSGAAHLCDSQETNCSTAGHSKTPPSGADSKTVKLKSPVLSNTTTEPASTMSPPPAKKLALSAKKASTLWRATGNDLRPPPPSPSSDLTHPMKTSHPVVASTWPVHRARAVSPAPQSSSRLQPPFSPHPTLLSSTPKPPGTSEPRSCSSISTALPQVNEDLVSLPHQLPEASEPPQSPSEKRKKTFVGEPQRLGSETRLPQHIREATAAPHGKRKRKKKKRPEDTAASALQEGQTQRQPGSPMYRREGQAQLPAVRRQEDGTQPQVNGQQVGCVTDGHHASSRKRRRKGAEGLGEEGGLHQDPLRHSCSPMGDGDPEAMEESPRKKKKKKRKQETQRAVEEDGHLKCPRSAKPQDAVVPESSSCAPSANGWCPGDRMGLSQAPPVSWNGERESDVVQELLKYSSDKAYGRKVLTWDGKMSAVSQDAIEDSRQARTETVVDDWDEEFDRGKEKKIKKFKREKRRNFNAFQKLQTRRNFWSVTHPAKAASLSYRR
Method in brief: as §1

USP38 = biological target: T2, USP38 (UniProt Q8NB14)
T2 sequence (whole entry): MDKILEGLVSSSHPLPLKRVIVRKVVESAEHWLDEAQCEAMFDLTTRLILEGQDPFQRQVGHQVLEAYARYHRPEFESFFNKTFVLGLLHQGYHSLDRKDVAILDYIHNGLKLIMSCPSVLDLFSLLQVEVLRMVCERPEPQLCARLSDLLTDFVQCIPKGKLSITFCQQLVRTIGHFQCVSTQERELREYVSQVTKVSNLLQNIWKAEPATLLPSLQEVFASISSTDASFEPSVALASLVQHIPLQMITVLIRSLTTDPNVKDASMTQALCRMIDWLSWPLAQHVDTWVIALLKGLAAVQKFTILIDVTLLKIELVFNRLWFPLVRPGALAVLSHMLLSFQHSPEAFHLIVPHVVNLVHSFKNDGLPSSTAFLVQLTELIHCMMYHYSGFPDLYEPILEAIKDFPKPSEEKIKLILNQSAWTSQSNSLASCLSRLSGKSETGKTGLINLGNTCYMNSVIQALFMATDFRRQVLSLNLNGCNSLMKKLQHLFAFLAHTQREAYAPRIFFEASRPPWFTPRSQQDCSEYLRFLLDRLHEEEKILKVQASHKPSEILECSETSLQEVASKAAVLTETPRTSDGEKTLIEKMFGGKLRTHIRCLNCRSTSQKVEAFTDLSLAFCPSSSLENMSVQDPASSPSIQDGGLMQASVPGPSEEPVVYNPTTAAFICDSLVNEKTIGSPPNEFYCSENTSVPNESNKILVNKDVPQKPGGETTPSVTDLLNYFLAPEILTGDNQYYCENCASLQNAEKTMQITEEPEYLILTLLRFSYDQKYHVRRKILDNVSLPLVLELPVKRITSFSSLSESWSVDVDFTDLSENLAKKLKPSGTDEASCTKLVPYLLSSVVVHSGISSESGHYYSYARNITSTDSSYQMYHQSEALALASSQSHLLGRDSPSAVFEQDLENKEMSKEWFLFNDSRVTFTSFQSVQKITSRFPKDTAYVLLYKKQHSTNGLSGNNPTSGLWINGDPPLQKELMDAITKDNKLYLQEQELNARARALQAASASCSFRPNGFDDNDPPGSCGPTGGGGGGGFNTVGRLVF
Method in brief: as §1

USP39 = biological target: T3, USP39 (UniProt Q53GS9)
T3 sequence (whole entry): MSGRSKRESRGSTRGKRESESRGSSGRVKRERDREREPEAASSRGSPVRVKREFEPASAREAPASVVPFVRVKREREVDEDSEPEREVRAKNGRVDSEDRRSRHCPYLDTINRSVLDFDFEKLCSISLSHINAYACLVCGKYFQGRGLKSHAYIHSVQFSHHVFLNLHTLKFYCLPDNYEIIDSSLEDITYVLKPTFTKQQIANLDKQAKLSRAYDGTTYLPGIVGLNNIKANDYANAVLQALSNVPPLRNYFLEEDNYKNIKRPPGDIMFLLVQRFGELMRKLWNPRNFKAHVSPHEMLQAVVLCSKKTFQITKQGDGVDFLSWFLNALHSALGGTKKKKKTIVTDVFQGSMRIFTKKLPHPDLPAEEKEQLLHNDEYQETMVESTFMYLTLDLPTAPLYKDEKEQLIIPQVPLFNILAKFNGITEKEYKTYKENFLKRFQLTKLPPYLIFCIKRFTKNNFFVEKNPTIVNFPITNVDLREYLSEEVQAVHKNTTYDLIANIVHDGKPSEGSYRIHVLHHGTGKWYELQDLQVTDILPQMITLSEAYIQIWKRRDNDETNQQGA
Method in brief: as §1

USP4 = biological target: T4, USP4 (UniProt Q13107)
T4 sequence (whole entry): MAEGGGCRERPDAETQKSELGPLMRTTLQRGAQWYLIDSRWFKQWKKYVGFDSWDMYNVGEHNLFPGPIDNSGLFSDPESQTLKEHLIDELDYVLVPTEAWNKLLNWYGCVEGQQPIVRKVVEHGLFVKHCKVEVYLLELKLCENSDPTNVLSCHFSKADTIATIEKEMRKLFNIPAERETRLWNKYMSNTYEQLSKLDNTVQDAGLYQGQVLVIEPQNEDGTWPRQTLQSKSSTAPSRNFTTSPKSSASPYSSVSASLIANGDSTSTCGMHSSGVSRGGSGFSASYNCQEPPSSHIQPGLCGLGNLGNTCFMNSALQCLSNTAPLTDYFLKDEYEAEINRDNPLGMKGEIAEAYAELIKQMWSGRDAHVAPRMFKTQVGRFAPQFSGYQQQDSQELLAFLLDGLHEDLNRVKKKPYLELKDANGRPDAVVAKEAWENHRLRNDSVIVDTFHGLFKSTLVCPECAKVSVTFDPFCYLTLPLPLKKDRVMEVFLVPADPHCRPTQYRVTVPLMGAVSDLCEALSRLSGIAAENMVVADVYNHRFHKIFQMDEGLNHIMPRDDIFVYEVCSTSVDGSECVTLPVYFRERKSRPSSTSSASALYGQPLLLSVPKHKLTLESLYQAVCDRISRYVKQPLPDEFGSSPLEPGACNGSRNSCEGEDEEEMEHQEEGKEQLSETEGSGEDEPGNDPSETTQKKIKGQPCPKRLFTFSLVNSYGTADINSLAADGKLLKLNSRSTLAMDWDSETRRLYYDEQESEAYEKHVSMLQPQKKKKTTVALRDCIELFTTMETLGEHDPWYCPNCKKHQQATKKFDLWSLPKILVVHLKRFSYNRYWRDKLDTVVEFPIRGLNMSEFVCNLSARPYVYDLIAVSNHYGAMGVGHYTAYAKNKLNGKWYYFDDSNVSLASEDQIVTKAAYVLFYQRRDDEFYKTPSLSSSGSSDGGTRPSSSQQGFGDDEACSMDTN
Method in brief: as §1

Measured: log2 ratio of Biotin-Ahx-Ub-VS probe labelling

Cc1cnc2[nH]cc(CCNC(=O)CCl)c2c1
inactive: USP34 -0.162 | USP36 -0.31 | USP38 0.0877 | USP39 0.144 | USP4 -0.338
